Assay results: PubChem BioAssay AID1159580 (chemical genetic matrix, 2015)
Hit rate of the full screen: of about 5,500 compounds, about 2,000 (36%) were called active. Inconclusive results (about 18%) are left out. Cut-off read from the data, not from the text of the source: active = normalized growth mostly below about 0.91 (no sharp cut-off); inconclusive = no clear call, values can overlap the other calls; inactive = mostly above about 0.92. Some of the results follow.

Test: chemical genetic growth profiling, strain panel (AID 1159580);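 note: tested at 20 µM; growth read once vehicle control cultures reached saturation at 30 °C; 1 = growth at the plate median or of vehicle wells; lower values mean less growth of the strain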
Conditions: S. cerevisiae deletion strains, growth OD

Measured: normalized growth

CC(=O)c1cc(CC=C(C)C)c(O)c(CC=C(C)C)c1
active: locus YBR021W, strain FUR4, active compounds read low 1.42 [resistant] | locus YDR162C, strain NBP2, active compounds read low 0.665 | locus YHR030C, strain SLT2, active compounds read low 0.878
inactive: locus YAL013W, strain DEP1, active compounds read low 0.924 | locus YAL021C, strain ccr4, active compounds read low 1 | locus YAL026C, strain drs2, active compounds read low 1.01 | locus YAL030W, strain snc1, active compounds read low 1.01 | locus YBL061C, strain skt5, active compounds read low 1 | locus YBR009C, strain hhf1, active compounds read low 1 | locus YBR023C, strain chs3, active compounds read low 1 | locus YBR171W, strain sec66, active compounds read low 1.01 | locus YBR229C, strain ROT2, active compounds read low 0.989 | locus YBR231C, strain swc5, active compounds read low 1 | locus YBR279W, strain paf1, active compounds read low 1.02 | locus YCL011C, strain gbp2, active compounds read low 1.01 | locus YCL016C, strain dcc1, active compounds read low 1.01 | locus YCL029C, strain bik1, active compounds read low 0.96 | locus YCL061C, strain MRC1, active compounds read low 1.01 | locus YCL069W, strain vba3, active compounds read low 1 | locus YCR088W, strain abp1, active compounds read low 1 | locus YDL005C, strain med2, active compounds read low 1.02 | locus YDL035C, strain GPR1, active compounds read low 0.947 | locus YDL040C, strain nat1, active compounds read low 1.01 | locus YDL074C, strain BRE1, active compounds read low 0.797 | locus YDL101C, strain DUN1, active compounds read low 0.945 | locus YDL134C, strain PPH21, active compounds read low 0.987 | locus YDL185W, strain tfp1, active compounds read low 0.927 | locus YDL192W, strain arf1, active compounds read low 0.919 | locus YDR001C, strain nth1, active compounds read low 1 | locus YDR069C, strain doa4, active compounds read low 1 | locus YDR101C, strain arx1, active compounds read low 0.969 | locus YDR137W, strain rgp1, active compounds read low 0.939 | locus YDR150W, strain NUM1, active compounds read low 0.969 | locus YDR159W, strain sac3, active compounds read low 1.02 | locus YDR195W, strain ref2 1.06 | locus YDR297W, strain sur2, active compounds read low 1.01 | locus YDR318W, strain mcm21, active compounds read low 0.971 | locus YDR334W, strain swr1, active compounds read low 1.01 | locus YDR335W, strain msn5, active compounds read low 1.02 | locus YDR388W, active compounds read low 0.977 | locus YDR392W, strain spt3, active compounds read low 0.977 | locus YDR502C, strain sam2, active compounds read low 0.955 | locus YEL003W, strain gim4, active compounds read low 1.01 | locus YEL037C, strain rad23, active compounds read low 1 | locus YEL061C, strain CIN8 (second series), active compounds read low 1.01 | locus YEL061C, strain CIN8, active compounds read low 0.989 | locus YER015W, strain faa2, active compounds read low 1 | locus YER016W, strain bim1, active compounds read low 1.01 | locus YER110C, active compounds read low 0.966 | locus YER111C, strain swi4, active compounds read low 1.02 | locus YER155C, strain BEM2 (second series), active compounds read low 1.03 | locus YER155C, strain BEM2, active compounds read low 1 | locus YER167W, strain BCK2, active compounds read low 0.992 | locus YFR010W, strain ubp6, active compounds read low 1.01 | locus YGL078C, strain dbp3, active compounds read low 0.984 | locus YGL086W, strain mad1, active compounds read low 0.953 | locus YGL167C, strain pmr1, active compounds read low 0.987 | locus YGL173C, strain kem1, active compounds read low 1.01 | locus YGL227W, strain vid30, active compounds read low 1.01 | locus YGL240W, strain doc1, active compounds read low 1.03 | locus YGL248W, strain PDE1, active compounds read low 0.93 | locus YGL253W, strain hxk2, active compounds read low 1.01 | locus YGR078C, strain PAC10, active compounds read low 0.922 | locus YGR135W, strain pre9, active compounds read low 0.978 | locus YGR252W, strain gcn5, active compounds read low 0.921 | locus YHR013C, strain ard1, active compounds read low 1.06 | locus YHR027C, strain rpn1, active compounds read low 1 | locus YHR079C, strain IRE1 (second series), active compounds read low 0.97 | locus YHR094C, strain hxt1, active compounds read low 0.982 | locus YHR129C, strain ARP1, active compounds read low 0.97 | locus YHR142W, strain chs7, active compounds read low 0.995 | locus YHR200W, strain rpn10, active compounds read low 0.963 | locus YIL066C, strain RNR3, active compounds read low 0.965 | locus YIL073C, strain SPO22, active compounds read low 0.846 | locus YIL125W, strain kgd1, active compounds read low 0.984 | locus YIR030C, strain dcg1, active compounds read low 0.98 | locus YJL092W, strain hpr5, active compounds read low 1.01 | locus YJL095W, strain BCK1 (second series), active compounds read low 1.01 | locus YJL095W, strain BCK1, active compounds read low 0.9 | locus YJL115W, strain asf1, active compounds read low 1.02 | locus YJL129C, strain trk1, active compounds read low 0.974 | locus YJL134W, strain LCB3, active compounds read low 0.983 | locus YJL154C, strain vps35, active compounds read low 1.02 | locus YJL164C, strain tpk1, active compounds read low 0.999 | locus YJL166W, strain qcr8, active compounds read low 1.02 | locus YJL168C, strain set2, active compounds read low 0.984
